# Assay results: PubChem BioAssay AID651692 (Broad Institute, 2012)
# Potency and affinity values are given separately. Active and inactive are the calls of the source.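 The calls were made as follows: active = fitted half-maximal concentration for loss of cell signal no higher than twice the top valid tested concentration; inconclusive = flat curve at 30 to 70% inhibition, or poor fit; inactive = flat within 30%, signal rise, or potency above limit.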
# Experiment: cytotoxicity toward MDA-MB-231 breast cancer cells – cell-based, CellTiter-Glo luminescence, cherry-pick, cytotoxicity control for RAD54 inhibitor project, dose response (AID 651692);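 also: 0% = median of sample compound wells and -100% = staurosporine control wells; more negative values mean stronger loss of viable cell signal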
# Conditions: MDA-MB-231 viability, 24 h; series mostly up to 26 µM; activity change, negative = growth inhibition: at the top concentration
row,Structure (SMILES),"activity change, negative = growth inhibition"
1,Cc1ccc2oc(=O)c3cc(C(=O)NCCCN4CCN(C)CC4)sc3c2c1,6.21% (inactive)
2,Cc1ccc2nc3c(c(Nc4ccc(O)cc4)c2c1)CCC3,-3.8% (inactive)
3,O=C(Nc1ccccc1)c1cc(S(=O)(=O)N2CCOCC2)cs1,11.1% (inactive)
4,COc1ncccc1-c1cc2nc(NCCCN(C)C)n(C)c(=O)c2s1,6.33% (inactive)
5,COc1cc2[nH]c3c(=O)n(CCN(C(C)C)C(C)C)cnc3c2cc1OC,14% (inactive)
6,Cc1ccc(OCC(=O)Nc2cccc(-c3nnc(-c4ccccc4)o3)c2)c(C)c1,-3.67% (inactive)
7,CCCN(CCC)c1nc(-c2ccccn2)nc2ccccc12,-1.83% (inactive)
8,NC(=O)C1CCN(c2nc(-c3cccnc3)cs2)CC1,5.88% (inactive)
9,c1cncc(Nc2c3ccccc3nc3ccccc23)c1,10.5% (inactive)
10,CCN(CC)CCNC(=O)c1cc2c(-c3ccc(Cl)cc3)nn(C)c2s1,-19.8% (inactive)
11,Cc1ccc(S(=O)(=O)N2CCOCC2)c(C)c1NS(C)(=O)=O,1.27% (inactive)
12,CCN(CC)CCCNC(=O)C1CCN(c2ncnc3c2sc2cccc(F)c23)CC1,0.901% (inactive)
13,Cc1cc(Nc2ccc3c(c2)OCCO3)c2cccc(C)c2n1,-8.03% (inactive)
14,COc1ccc(-c2cc3nc(NCCCN(C)C)n(C)c(=O)c3s2)cc1OC,7.17% (inactive)
15,CN1CCN(c2nc(-c3cccnc3)nc3ccccc23)CC1,4.66% (inactive)
16,CCN1CCN(c2cc(C)c3cc(NC(=S)NCCN(C)C)ccc3n2)CC1,1.08% (inactive)
17,CN(C)CCN(C(=O)CN1C(=O)c2ccccc2C1=O)c1nc2cc3c(cc2s1)OCCO3,-2.76% (inactive)
18,CCOCCCNC(=S)Nc1ccc2nc(N3CCCC3)cc(C)c2c1,-4.85% (inactive)
19,CN1CCCN(c2cc(-c3ccc4ccccc4c3)nc3ccnn23)CC1,-8.54% (inactive)
20,CN(C)CCNC(=O)c1cccc(-c2cnc3c(NC=O)cc(-c4ccc(C(=O)N5CCOCC5)cc4)cn23)c1,-0.135% (inactive)

row,Structure (SMILES),"activity change, negative = growth inhibition"
1,Cc1ccc2nc(C)c3c(c2c1)N(c1ccc(F)cc1)CC3,-8.5% (inactive)
2,CC(C)N1CCc2c(sc(NC(=O)c3ccc(C(=O)c4ccccc4)cc3)c2C(N)=O)C1,-13.8% (inactive)
3,OC1CCCN(Cc2c3ccccc3cc3ccccc23)C1 (centres undefined),7.86% (inactive)
4,COc1cc(NCCCNC(C)C)c2nccc(C)c2c1,-9.96% (inactive)
5,CCc1nc(Nc2ccncc2)c2oc3ccccc3c2n1,4.8% (inactive)
6,COc1cc(NC(=O)c2cccnc2Sc2ccc(C)c(C)c2)cc(OC)c1OC,8.68% (inactive)
7,CCN(CC)CCCNc1nc2cc(OC)c(OC)cc2c2nc(-c3cccnc3)nn12,9.47% (inactive)
8,COc1ccccc1Nc1nc(NCCCN(C)C)nc(N)c1[N+](=O)[O-],4.83% (inactive)
9,CCN(CC)Cc1cc2[nH]c3c4ccc(Cl)cc4ncc3c2cc1OC,2.58% (inactive)
10,CCCCN(CC)CCCNC(=S)Nc1ccc2nc(N3CCN(CC)CC3)cc(C)c2c1,-2.93% (inactive)
11,CCN1CCCC1CNC(=O)c1cc2c(-c3cccc(OC)c3)nn(C)c2s1 (centres undefined),-0.025% (inactive)
12,CCN1CCN(c2cc(C)c3cc(NC(=S)N4CC(C)CC(C)C4)ccc3n2)CC1 (centres undefined),-2.48% (inactive)
13,CN(C)CCCNc1nc2cc(-c3ccc(C(=O)N4CCN(C)CC4)cc3)sc2c(=O)n1C,4.25% (inactive)
14,CCOC(=O)c1c(NC(=O)c2ccc(S(=O)(=O)N3CCOCC3)cc2)sc2c1CCN(C(C)C)C2,-3.25% (inactive)
15,COc1ccc2c(c1)c1ncn(CCN3CCCCC3)c(=O)c1n2C,3.69% (inactive)
16,CCN(CC)CCCNc1nc(-c2ccccc2)nc2ccccc12,-2.13% (inactive)
17,O=S(=O)(c1ccc(-c2nnc(SCc3ccccc3)o2)cc1)N1CCCC1,0.546% (inactive)
18,CCNC(=O)c1cc2c(=O)n3cccc(C)c3nc2n(CCc2ccccc2)c1=N,-8.42% (inactive)
19,NC1CCN(c2c(F)cc3c(=O)c(C(=O)O)cn(C4CC4)c3c2Cl)C1 (centres undefined),16% (inactive)
